Assay in all cases: NCI-60 one-dose screen, 48 h (100 = growth as untreated, 0 = no growth, -100 = all killed)
Common to all, as to conditions: 10 µM unless noted

In assay [1] the test system is SK-MEL-2 melanoma.
Assay [2] concerns EKVX NSCLC.
The test system of assay [3] is SN12C renal.
In assay [4] the test system is UO-31 renal.
Assay [5] has as its system TK-10 renal.
Assay [6] concerns ACHN renal.
The subject of assay [7] is CAKI-1 renal.
The subject of assay [8] is A498 renal.
The subject of assay [9] is CCRF-CEM leukemia.
Assay [10] relates to MOLT-4 leukemia.

The panel holds about 83,000 compounds, 20% with a hit somewhere; the sample as a whole holds those more often.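 Cell lines were cultured in 96-well plates, exposed to a single compound concentration, and assessed for percent growth 48 hours later.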 Unmarked numbers belong to inactive results. The source made the active and inactive calls. The calls were made as follows: active = growth percent below 10; inactive = the rest.

Take `COc1cccc(COc2ccc(NC(=O)Nc3ccc(Cl)c(C(F)(F)F)c3)cc2)c1`: the growth is 51.5% in [1]; 35.2% in [2]; 33% in [3]; 7.91% (active) in assay [4]; 45.1% in assay [5]; 11.2% in assay [6]. In addition, the growth was 24.2% in [7], 35.3% in [8], 34.1% in assay [9] and 28.1% in assay [10].

As to `CCOC(=O)C1=C(N)N(c2ccccc2)C2=C(C(=O)CC(C)(C)C2)C1c1ccc(Cl)cc1Cl` (stereo not given), the growth in assay [1] was -12.3% (active); in assay [2] it was 18.8%; in [3] it was 20.6%; in assay [4] it was 16.8%; in assay [5] it was 36.6%; in assay [6] it was 17.1%. For the same compound, the growth was 23.1% in assay [7], 46.8% in [8], 19.3% in assay [9] and 7.23% (active) in assay [10].

Take `C=C1CCC2C3(C)COC(c4cccc(F)c4)OC3CCC2(C)C1C/C=C1/C(=O)OCC1O` (stereo not given): the growth was -50.6% (active) in [1]; 23.1% in assay [2]; 4.14% (active) in [3]; -63.2% (active) in [4]; -6.05% (active) in assay [5]; -89.6% (active) in assay [6]. Besides, the growth is 11% in assay [7], 118% in assay [8], 16% in assay [9] and 7.01% (active) in assay [10].

As to `O=C1c2c(c3c4cc(F)ccc4oc3c3[nH]c4ccc(Br)cc4c23)C(=O)N1O`, the growth was 5.56% (active) in [1]; 76.5% in [2]; 19.2% in assay [3]; 9.04% (active) in assay [4]; 137% in [5]; -33.8% (active) in assay [6]. Besides, the growth is 21.9% in [7], 119% in assay [8], 9.46% (active) in [9] and 7.83% (active) in assay [10].

As to `O=C(N1c2ccccc2Sc2ccccc21)n1ccc2cccnc21`, the growth in assay [1] is 73.6%; in [2], 79.3%; in assay [3] it was 81.1%; in assay [4], 55.6%; in assay [5], 90.7%; in [6], 88.2%. In addition, the growth is 53.6% in [7], 109% in [8], 63.2% in [9] and 38.3% in assay [10].

For the compound `COc1cccc(-c2nc(Nc3ccc(S(N)(=O)=O)cc3)c3ccccc3n2)c1`, the growth in [1] was 46.6%; in assay [2], 45.5%; in assay [3], 44.6%; in assay [4] it was 17.4%; in assay [5] it was 47.3%; in assay [6], 17.7%. Besides, the growth in [7] was 25.2%; in [8] it was 23.9%; in [9], 18.7%; in assay [10], 16.8%.

Take `N#Cc1c(-c2ccc(Br)cc2)nc2n[nH]c(-c3ccc(Br)cc3)c2c1-c1ccc(C(F)(F)F)cc1`: the growth in [1] was -37.7% (active); in [2] it was 5.95% (active); in [3] it was 19.2%; in [4], 11.9%; in assay [5], 70%; in assay [6], 13.1%. Besides, the growth in assay [7] was 2.69% (active); in [8] it was 92.3%; in assay [9] it was 13.9%; in assay [10], 4.06% (active).

With `COc1cc2oc(-c3cccc(C(=O)Nc4ccc(Cl)cc4)c3)cc(=O)c2c(OCCNC(=O)[C@H](CCC(=O)OC(C)(C)C)NC(=O)OC(C)(C)C)c1OC`, the growth in assay [1] was 106%; in assay [2] it was 90.7%; in assay [3], 91.9%; in assay [4], 74.4%; in assay [5], 109%; in assay [6], 93.7%. Moreover, the growth in assay [7] is 69.4%; in assay [8], 113%; in assay [9], 95.3%; in assay [10], 71.6%.

For `Cn1cc(-c2cc(N)n3nc(-c4cn(C)c5ccc(Cl)cc45)cc3n2)c2ccccc21`, the growth in assay [1] was 114%; in [2], 104%; in [3] it was 108%; in [4], 107%; in assay [5] it was 79.3%; in assay [6], 100%. Besides, the growth is 95.4% in [7], 101% in assay [8], 115% in assay [9] and 104% in [10].

As for `Cn1cc(-c2cc(N)n3nc(-c4cn(C)c5ccccc45)cc3n2)c2cc(Br)ccc21`, the growth in assay [1] was -84.5% (active); in assay [2], -22.1% (active); in [3], -43.9% (active); in [4] it was -84.2% (active); in [5], -27.8% (active); in assay [6], -31.7% (active). Further, the growth in assay [7] is -75.3% (active); in [8] it was -26.3% (active); in assay [9], -4.52% (active); in assay [10] it was -0.0957% (active).

With `COc1ccc(C(=O)/C=C/c2ccc(Oc3nc(Nc4ccc(F)cc4)nc(N(C)C)n3)c(OC)c2)cc1`, the growth was -8.47% (active) in assay [1]; 75.6% in assay [2]; 32.2% in assay [3]; 42.9% in [4]; 95.7% in assay [5]; 36.9% in assay [6]. Further, the growth in assay [7] is 49%; in assay [8], 78.3%; in assay [9], 19.2%; in [10], 10.8%.

As for `COc1cc2nc(SCc3ccccc3)n(-c3ccc(Cl)cc3)c(=O)c2cc1OC`, the growth in [1] is 28.3%; in assay [2], -13.1% (active); in assay [3] it was -11.3% (active); in assay [4], -38.8% (active); in assay [5], -38.8% (active); in assay [6] it was -66.4% (active). Also, the growth in assay [7] was -75.5% (active); in assay [8], 7.03% (active); in [9] it was 18.5%; in [10], 43.1%.

For the compound `COC(=O)/C=C/c1cccc2c1C(=O)NC(C)(c1cc3ccccc3oc1=O)N2` (stereo not given), the growth in assay [1] is -2.01% (active); in assay [2], 78.2%; in assay [3], 73.8%; in [4], 31.3%; in assay [5], 49%; in assay [6], 30.8%. The growth was 20.7% in assay [7], 49.7% in assay [8], 83.7% in [9] and 63% in [10].

These data come from PubChem BioAssay (NCI).
